# The campaign covered roughly 310,000 compounds. About 14,000 (4.5%) showed an effect of 50% or more. The effect is printed as a negative number. The sample holds strong results, similar compounds and a random draw of the others, so the mix is not that of the screen.
# Target: human ether-à-go-go-related gene (hERG) potassium channel (human, UniProt Q12809)
# Experiment: primary screen, population patch clamp on CHO cells stably expressing hERG; higher = less effect of the substance
# 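Also: peak tail current of the secondary pulse compared with the same well before compound.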
# Chain of human ether-à-go-go-related gene (hERG) potassium channel (Q12809 whole entry, looked up): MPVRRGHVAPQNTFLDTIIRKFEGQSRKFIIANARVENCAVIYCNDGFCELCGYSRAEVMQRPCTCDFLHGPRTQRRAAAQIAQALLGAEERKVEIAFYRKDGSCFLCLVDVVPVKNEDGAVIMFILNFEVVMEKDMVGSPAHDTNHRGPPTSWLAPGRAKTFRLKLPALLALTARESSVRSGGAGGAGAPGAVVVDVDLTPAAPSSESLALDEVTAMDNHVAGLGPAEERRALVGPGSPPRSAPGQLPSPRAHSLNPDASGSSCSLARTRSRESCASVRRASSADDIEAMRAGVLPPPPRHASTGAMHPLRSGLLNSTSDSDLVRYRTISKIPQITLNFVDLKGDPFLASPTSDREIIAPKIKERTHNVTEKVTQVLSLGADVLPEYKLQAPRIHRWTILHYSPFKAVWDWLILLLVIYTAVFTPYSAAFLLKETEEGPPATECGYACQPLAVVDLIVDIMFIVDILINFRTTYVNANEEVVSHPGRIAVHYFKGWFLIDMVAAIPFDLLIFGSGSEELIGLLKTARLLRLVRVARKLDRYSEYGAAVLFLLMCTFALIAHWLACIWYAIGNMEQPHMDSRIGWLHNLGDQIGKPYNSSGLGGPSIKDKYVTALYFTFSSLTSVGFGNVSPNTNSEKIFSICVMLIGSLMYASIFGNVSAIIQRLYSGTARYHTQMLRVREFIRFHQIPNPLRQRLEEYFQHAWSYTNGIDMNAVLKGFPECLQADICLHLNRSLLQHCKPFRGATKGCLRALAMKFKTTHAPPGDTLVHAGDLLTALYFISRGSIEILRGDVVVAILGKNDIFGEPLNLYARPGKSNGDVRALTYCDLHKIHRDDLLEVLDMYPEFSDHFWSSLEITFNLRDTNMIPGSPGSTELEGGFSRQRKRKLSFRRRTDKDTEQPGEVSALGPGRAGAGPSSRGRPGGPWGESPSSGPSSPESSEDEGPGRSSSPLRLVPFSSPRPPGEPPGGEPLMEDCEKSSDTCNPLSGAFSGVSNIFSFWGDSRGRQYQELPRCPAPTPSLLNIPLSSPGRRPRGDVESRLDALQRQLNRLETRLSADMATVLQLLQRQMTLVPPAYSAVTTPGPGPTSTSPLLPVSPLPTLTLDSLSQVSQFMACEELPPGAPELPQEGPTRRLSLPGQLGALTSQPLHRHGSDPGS
row,Compound,"hERG current change (%, negative = inhibition) at 10uM"
1,CN1CCc2c(sc3c2C(=O)NC(c2ccccn2)N3)C1 (stereo not shown),-1.35%
2,CCOc1ccc(N(CC(=O)NCc2cccnc2)S(=O)(=O)c2ccc(F)cc2)cc1,-13.6%
3,Cc1ccc2c(CC(=O)OC3CCOC3=O)coc2c1 (stereo not shown),3.85%
4,CC(=O)N=c1c(C#N)cc2c(=O)n3ccccc3nc2n1Cc1ccccc1,-40.2%
5,Cc1ccc(/C(N)=N/OC(=O)c2ccc3ccccc3c2)cc1,0.62%
6,O=C(Oc1ccccc1)N(c1ccccc1)c1ccccc1,2.8%
7,O=C(CN1CCN(c2ccc(O)cc2)CC1)Nc1ccc(-c2ccccc2)cc1,-5.1%
8,CCN(CCn1cccn1)Cc1cn[nH]c1-c1ccc(-c2ccccc2)cc1,9.21%
9,CC[C@H](C)[C@@H](C(=O)N1CCNCC1)n1cc([C@@H](N)CC(C)C)nn1.Cl,11.9%
10,COc1ccc(OC2CCN(S(=O)(=O)c3ccccc3)CC2)cc1,-11.6%
11,Cn1nccc1C(=O)Nc1ccn(C23CC4CC(CC(C4)C2)C3)n1,-11.6%
12,CCOC(=O)c1c(-c2ccccc2)oc2ccc(O)c(CN3CCN(C)CC3)c12,-23.5%
13,CCOC(=O)N1CCN(Cc2nc(N)nc(Nc3ccc(OCC)cc3)n2)CC1,-67.6%
14,CN(CC(=O)Nc1ccc(F)c(F)c1F)C1CCCCC1,-52.5%
15,Cc1ccccc1NC(=S)NC(C)C(c1cccs1)N1CCOCC1 (stereo not shown),2.05%
16,Cc1cc(C)c(S(=O)(=O)NCC2CCC(C(=O)NCCCN3CCC(C)CC3)CC2)c(C)c1 (stereo not shown),-77.2%
17,COc1ccc(C(=O)n2nc(-c3ccco3)nc2SC)cc1OC,3.41%
18,O=C(CCN1CCN(c2ccccc2F)CC1)Nc1ccccc1Cl,-2.49%
19,Clc1cccc(CSc2ccc(-c3cccnc3)nn2)c1,-67.3%
20,Cc1ccc(C(=O)COC(=O)c2ccccc2N2C(=O)C3C4CCC(C4)C3C2=O)cc1C (stereo not shown),-19.2%
21,Cc1sc(NC(=O)c2ccccc2F)c(CN2CCCCC2C)c1C (stereo not shown),-7.58%

row,Compound,"hERG current change (%, negative = inhibition) at 10uM"
1,N/C(=N\OC(=O)COc1ccccc1)c1ccc(Cl)cc1,2.9%
2,CC(C)n1nc(C(=O)Oc2ccc(Cl)cc2)c2ccccc2c1=O,5.39%
3,COc1ccc(Cn2ccnc2)cc1[N+](=O)[O-],-0.186%
4,CCOC(=O)c1cccc(NC(=O)c2ccc(F)cc2F)c1,-16.1%
5,CCN(C(=O)c1ccnn1C)c1ccccc1,4.75%
6,CCCCOc1[nH]c2nc(-c3ccco3)n(Cc3ccco3)c(=N)c2c1C#N,-69.1%
7,O=C(Nc1ccccc1)c1ccco1,15%
8,O=[N+]([O-])c1ccc(O)c(Nc2c([N+](=O)[O-])ccc3nonc23)c1,16%
9,O=C(Nc1cc(-c2ccccc2)sc1C(=O)O)c1cccc(F)c1,33.5%
10,c1ccc2c(c1)CC1(CCCC1)n1nnnc1-2,-19.4%
11,Cc1ccc(N(C(=O)C2CCCO2)C2C=CS(=O)(=O)C2)cc1Cl (stereo not shown),-4.44%
12,COc1cccc(CN2CCN(Cc3nc(C(C)C)cs3)CC2CCO)c1 (stereo not shown),-73.7%
13,Cc1cc(C)c(C(=O)N2CCCC(Nc3ccc(F)cc3)C2)o1 (stereo not shown),9.39%
14,Cc1cccc(Nc2nnc(SCC(=O)NCc3cccs3)s2)c1,21.9%
15,CC(=O)c1ccc(OCC(O)CN2CCCC(C)C2)cc1.Cl (stereo not shown),-1.2%
16,C=C1C[C@@]23CCC4[C@@](C)(CCC[C@@]4(C)C(=O)OC)C2CC[C@]1(OC(C)=O)C3 (stereo partly shown),10.8%
17,Cc1cccc(NC(=O)CC2C(=O)NCCN2C(=S)Nc2ccccc2)c1 (stereo not shown),1.17%
18,CCOC(=O)c1cc(-c2ccncc2)nc2c1c(C)nn2-c1ccccn1,-63.3%
19,O=C(Nc1ccccc1)C1=C[C@@H](c2coc3ccccc3c2=O)C[C@@H](OCCCCO)O1,-41.1%
20,CSCC[C@H](NC(=O)COc1ccc(Cl)cc1)c1nc2ccccc2[nH]1,-56.5%
21,COc1cc(O)c(C(CCN2CCCC(C)C2)c2ccc(N(C)C)cc2)c(OC)c1 (stereo not shown),-29.5%

row,Compound,"hERG current change (%, negative = inhibition) at 10uM"
1,CN(CCCNC(=O)CCC(=O)N1CCOc2ccccc21)Cc1ccccc1,-30.7%
2,O=C(CN1CCCCC1)N1CCCc2c1c(=O)oc1ccc(OCc3ccccc3)cc21,-54.6%
3,CCOC(=O)N1CCN(Cc2nc3cc(NC(=O)c4cccs4)ccc3n2C)CC1,-74.7%
4,CC(C)(CO)NC(=O)C(Cc1ccccc1)N1C(=O)c2ccccc2C1=O (stereo not shown),17%
5,C=CCn1c(=O)c2ccccc2n2c(SCC(=O)Nc3sc(C)c(CC)c3C(=O)OCC)nnc12,6.96%
6,CN(CCOc1ccccc1)C(=O)c1cc(S(=O)(=O)N2CCOCC2)ccc1Cl,-48.4%
7,Cc1nn(C)c2c(=O)c(=O)c2n(C)[nH]1,18%
8,CCc1cccc(CC)c1NC(=O)COC(=O)Cc1ccsc1,21.2%
9,CN1CCN(c2ccc(NC(=S)NC(=O)c3cccc4ccccc34)cc2)CC1,-51%
10,COc1ccc(CN2CCN(Cc3cc(=O)oc4cc(C)ccc34)CC2)c(OC)c1OC,-80.2%
11,CC(=O)c1cccc(CN2CCN(Cc3ccc(C)cc3)C(CCO)C2)c1 (stereo not shown),-69%
12,CCCNC(=S)N1CCN(c2nc(-c3ccc(C)cc3)cs2)CC1,5.6%
13,COc1ccc2c(c1OC)CN1CCc3cc4c(cc3[C@H]1C2)OCO4,-1.81%
14,Cc1ccc2cc3cc(C(=O)N4CC(C)CC(C)C4)oc3nc2c1 (stereo not shown),1.38%
15,CC(C)(C)N1CC(OC(N)=O)C1,21%
16,CCc1nnc(NC(=O)C2CCCN(S(=O)(=O)c3ccccc3)C2)s1 (stereo not shown),5.15%
17,Cn1c(OCc2cccnc2)nc2c1c(=O)n(Cc1ccccc1)c(=O)n2C,-56.1%
18,O=c1[nH]c(N2CCN(Cc3ccccc3)CC2)nc2c1CCC2,18.9%
19,O=C(COc1ccc(Cl)cc1)NC(=S)Nc1ccccc1N1CCOCC1,17.4%
20,CN(C)S(=O)(=O)c1ccc(N2CCCC2)c(C(=O)Nc2ccccc2Br)c1,-58.3%
21,COCC(C)n1c(C)cc(C(=O)CN2C(=O)NC3(CCCCC3C)C2=O)c1C (stereo not shown),-8.29%

row,Compound,"hERG current change (%, negative = inhibition) at 10uM"
1,COc1cccc(/C=N/NC(=O)CCNc2n[nH]c(=O)[nH]c2=O)c1OC,15.9%
2,CC(=O)c1ccc(N2CCN(CC(O)COC(c3ccccc3)c3ccccc3)CC2)cc1 (stereo not shown),-66.5%
3,O=C(CCc1nnc(-c2ccsc2)o1)NCc1ccccc1OC(F)(F)F,3.76%
4,Cc1ccc(CN2C(=O)CCC2C(=O)NCCN2CCOCC2)cc1 (stereo not shown),3.18%
5,O=C(CSCc1c(F)cccc1Cl)Nc1ccccc1C(=O)N1CCOCC1,5.4%
6,Cc1cccc(-c2cc(C(=O)NCc3ccccn3)c3ccccc3n2)c1,-18%
7,COc1cc2c(cc1OC)C(COc1ccc(F)cc1)N(C(C)=O)CC2 (stereo not shown),-11.9%
8,COc1ccccc1NC(=O)Nc1nc(CC(=O)Nc2cc(F)ccc2F)cs1,-2.13%
9,CCOC(=O)c1[nH]c2ccc(OC)cc2c1NS(=O)(=O)c1ccc(Cl)s1,12.9%
10,COc1ccccc1/C=C1\SC(=S)N(CCC(=O)N2CCCCC2CCO)C1=O (stereo not shown),16.7%
11,CC(C)OCCCNC(=O)c1cc(Sc2ccc(F)cc2)nc2ccccc12,-5.77%
12,CC(C)[C@@H]1NC(=O)c2cc([N+](=O)[O-])cc(I)c2OCC[C@@H](C(N)=O)NC(=O)[C@H](CCC(=O)O)NC1=O,2.02%
13,O=C(NCCCN1CCCC1)c1cc(Sc2ccc(F)cc2)nc2ccccc12,-74.1%
14,CC(C)(C)C1CCc2c(sc(NC(=O)c3ccco3)c2C(N)=O)C1 (stereo not shown),19.8%
15,CCOC(=O)COc1cc(O)c2c(=O)cc(-c3ccccc3)oc2c1,12%
16,CC(C)(Oc1ccc(Cl)cc1)C(=O)OCC(=O)N1CCN(c2ccccc2)CC1,-7.02%
17,O=C([C@H](O)c1ccccc1)N1CCC[C@H]1CO,8.33%
18,CC(C)N(Cc1cnn(C)c1)Cc1nc(-c2ccc(Cl)cc2)no1,3.63%
19,Cc1ccccc1NC(=O)c1ccc(S(=O)(=O)C(F)F)cc1,-27.6%
